# Among all 320,000 compounds or so, about 1,300 (0.41%) were called active. Inconclusive results (about 3%) are left out. No rule for the calls is given here. These entries were drawn from the full list. Potency and affinity values are given separately.
# Test: growth inhibition of non-replicating M. tuberculosis (AID 488890);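 also: plate controls were DMSO cells for no effect and high antibiotic wells for full effect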
# Conditions: Mycobacterium tuberculosis non-replicating, at 25 µM, stronger effect = higher value
row,SMILES,inhibition [%]
1,COC(=O)c1ccc(/C=C/C(=O)OCC(=O)NCc2cccs2)cc1,13.7
2,CN1CCC(NC(=O)c2cccs2)CC1,-14.8
3,CN1CCCC(C(=O)c2ccccc2)C1 (stereo not drawn),-7.66
4,CN1CC(C(=O)c2ccc(Cl)cc2)C(c2ccc(Cl)cc2Cl)C1 (stereo not drawn),55.7
5,CN1CC(C(=O)c2ccccc2)C(C(=O)c2ccccc2)C1 (stereo not drawn),14.7
6,CN1CCCC(C(=O)c2ccc(Cl)cc2)C1 (stereo not drawn),2.9
7,CC1CN(C(=O)c2cccs2)CC(C)O1 (stereo not drawn),-2.97
8,CC(=O)Oc1ccc(S(=O)(=O)c2ccc(OC(C)=O)cc2)cc1,-5.93
9,Cc1ccc(S(=O)(=O)Nc2ccc3c(c2)C(=O)N([C@H](C)CO)C[C@H](C)[C@@H](CN(C)C(=O)Nc2ccc(C(F)(F)F)cc2)O3)cc1,46.2
10,COc1cccc(-c2nn(-c3ccccc3)cc2CN(C)Cc2ccno2)c1,2.32
11,S=c1[nH]nc(Cc2ccc(Cl)cc2)n1-c1ccc2c(c1)OCCO2,-2
12,O=C(Nc1ccc(S(=O)(=O)Nc2nccs2)cc1)C1CCCCC1,60.2
13,O=C(NC(=S)Nc1ccc(S(=O)(=O)Nc2nccs2)cc1)C1CC1,23.6
14,Cc1ccc(C(=O)NNC(=O)c2ccc(C)cc2)cc1,-1.12
15,Cc1ccc(C(=O)NC(=S)NNC(=O)CC#N)cc1,39.8
16,Cc1cc(C(=O)N2CCN(c3ncccn3)CC2)nn1C,-1.81
17,COc1cccc(/C=C/C(=O)OCCN2C(=O)c3ccccc3C2=O)c1,24.5
18,CC1(C)C(=O)OC(c2cccc([N+](=O)[O-])c2)C2(CCCCC2)C1=O (stereo not drawn),12.6
19,COc1ccc(C2(CNC(=O)c3ccccc3)CCOCC2)cc1,-1.08
20,COC(=O)c1ccc(NC(=O)c2ccccc2-c2ccccc2C(=O)O)cc1,65.6

row,SMILES,inhibition [%]
1,CC(=O)c1ccc(NC(=O)c2ccccc2-c2ccccc2C(=O)O)cc1,78.9
2,COC(=O)C[C@H](NC(=O)Cn1cnc2c(SC)nc(N)nc21)C(=O)OC,-10.4
3,CC(=O)c1ccc(NC(=O)CNC2CCCCC2)cc1,-1.52
4,CCC/C(O)=C1\C(=O)CC(C)(C)CC1=Nc1ccccc1O,2.5
5,Cc1c(N=c2c(=O)c3ccccc3c2=O)c(=O)n(-c2ccccc2)n1C,-4.23
6,CC1c2[nH]c3ccccc3c2C[C@H]2C(=O)N(CCCN(C)C)CC(=O)N12 (stereo partly drawn),-5.98
7,Cc1ccc(C(=O)Nc2ccc(NC(=O)c3ccc(C)o3)cc2)o1,0.92
8,Cc1ccc(C(=O)CCNc2ccccc2)o1,-1.75
9,Cc1ccc(NC(=O)COC(=O)c2cc(=O)c3ccccc3o2)c(Br)c1,6.59
10,Cc1cc(/C=C2\SC(=S)NC2=O)c(C)n1C1CC1,43.8
11,CCN1C(=O)C(=Cc2cc(C)n(C3CC3)c2C)C(=O)N(CC)C1=S,69.5
12,CCCS(=O)(=O)C/C(N)=N/OC(=O)c1ccc(Cl)cc1,3.52
13,COc1ccc(NC(=O)CN(C)CC(=O)Nc2ccccc2SC)cc1,-4.75
14,Cc1onc(-c2ccccc2)c1C(=O)Nc1nc(-c2cc(F)ccc2F)cs1,-10.6
15,O=C(Nc1nc2c(F)cc(F)cc2s1)c1ccco1,36.2
16,COCC(=O)Nc1nc2ccc(C)cc2s1,49
17,O=C(NNc1nc2c(F)cc(F)cc2s1)c1ccccc1,-1.93
18,Cc1csc(NC(=O)c2cnccn2)n1,16.7
19,O=C(Nc1nc(-c2cc(F)ccc2F)cs1)C1=COCCO1,22.8
20,CCOCC(=O)Nc1nc2ccc(OCC)cc2s1,80

row,SMILES,inhibition [%]
1,Cc1ccc(C)c(-c2csc(NC(=O)c3c(C)noc3C)n2)c1,-15
2,CC(C)Cc1ccc(CN2CCCC(NC(=O)CCN3CCOCC3)C2)cc1 (stereo not drawn),34.5
3,CCS(=O)(=O)N1CCC(C(=O)Oc2ccc(C(=O)OC)cc2)CC1,4.94
4,Cc1ccc2nc(NC(=O)COC(=O)c3ccccn3)sc2c1,76.5
5,Cc1ccc2nc(NC(=O)c3ccccc3F)sc2c1,2.6
6,O=C(Nc1nc2ccc(F)cc2s1)c1cccs1,33.5
7,O=C(Nc1nc2ccc(F)cc2s1)Oc1ccccc1,6.26
8,Cc1cnc(NC(=O)c2ccncc2)s1,-17.1
9,CSc1ncccc1C(=O)Nc1ncc(C)s1,13.3
10,CCc1ccc(C(=O)NNc2cc(Cl)cc(Cl)c2)cc1,67.2
11,CN(C)c1ccc(NC(=O)CCCCCn2nnc3ccccc3c2=O)cc1,2.13
12,O=[N+]([O-])c1cccc(-c2nnc(-c3ccccc3)o2)c1,75.3
13,O=[N+]([O-])c1cccc(-c2nnc(-c3ccccc3F)o2)c1,35.9
14,Cc1ccc(C(=O)Nc2ccc(C(=O)N/N=C/c3ccc(C)o3)cc2)cc1,9.26
15,Cc1cccc(NC(=O)CCNS(=O)(=O)c2ccc(Cl)cc2)c1,-5.22
16,CCOC(=O)C1(Cc2ccc(OC)cc2)CCN(C(=O)CN2CCOC2=O)CC1,-7.21
17,CN(C)S(=O)(=O)c1ccc(C(=O)OCCc2ccccc2)cc1,42.9
18,CN(C)S(=O)(=O)c1ccc(Oc2ccccc2)cc1,27.6

# Reference: PubChem BioAssay AID488890 (Southern Research Specialized Biocontainment Screening …, 2010)
